{"source": "the supplement of paper PMC4022240", "binders": {"B1": {"name": "H4 38-50 A R R G G V Kme3 Rme I S G L I (peptide)", "chain": "ARRGGVKRISGLI"}, "B2": {"name": "H4 38-50 A R R G G V Kme3 R I S G L I (peptide)", "chain": "ARRGGVKRISGLI"}, "B3": {"name": "H4 38-50 A R R G G V Kme3 Rcit I S G L I (peptide)", "chain": "ARRGGVKRISGLI"}, "B4": {"name": "H4 53-65 E T R G V L K V F L E N V (peptide)", "chain": "ETRGVLKVFLENV"}, "B5": {"name": "H4 38-50 A R R G G V Kme2 Rme2s I S G L I (peptide)", "chain": "ARRGGVKRISGLI"}}, "assay_in_all_cases": "peptide microarray binding signal (635 nm), min-max normalized on array (fraction of array maximum); higher = stronger binding", "key": {"[1]": {"biological_target": "T1, HaloTag-ATRX ADD domain (163-292)", "T1 chain": "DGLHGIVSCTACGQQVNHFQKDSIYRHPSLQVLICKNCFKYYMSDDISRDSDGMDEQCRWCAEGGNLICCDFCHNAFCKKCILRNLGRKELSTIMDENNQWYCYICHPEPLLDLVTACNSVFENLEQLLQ", "procedure,_shortened": "(§1)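 Within each library, mean intensities of triplicate spots were min-max scaled to give the binding signal. The spots were histone 13-mer peptide–cellulose conjugates on nitrocellulose with a Cy3 tracer, blocked overnight at 4°C. They were then probed for 1 h at 4°C using biotin-labelled HaloTag reader fusions (10 nM to 1 μM) with streptavidin-Alexa Fluor 647 or rabbit histone antibodies (1:10,000 to 1:2,000) with anti-rabbit Alexa 647, and scanned at 635 nm for signal and 532 nm for misprints on an Axon GenePix 4000B.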"}, "[2]": {"biological_target": "HaloTag-ING2 PHD (mouse Ing2 200-280)", "procedure,_shortened": "as §1"}, "[3]": {"biological_target": "anti-H3K4me3 antibody ab8580", "procedure,_shortened": "as §1"}, "[4]": {"biological_target": "anti-H3K9me3 antibody ab8898", "procedure,_shortened": "as §1"}, "[5]": {"conditions": "peptide region: H4 38-50, peptide modifications: H4K44me3 H4R45me1, binder concentration: 1:2,000 dilution"}, "[6]": {"conditions": "peptide region: H4 38-50, peptide modifications: H4K44me3 H4R45me1, binder concentration: 1:10,000 dilution"}, "[7]": {"conditions": "peptide region: H4 38-50, peptide modifications: H4K44me3, binder concentration: 1:2,000 dilution"}, "[8]": {"conditions": "peptide region: H4 38-50, peptide modifications: H4K44me3, binder concentration: 1:10,000 dilution"}, "[9]": {"conditions": "peptide region: H4 38-50, peptide modifications: H4K44me3 H4R45cit, binder concentration: 1:2,000 dilution"}, "[10]": {"conditions": "peptide region: H4 38-50, peptide modifications: H4K44me3 H4R45cit, binder concentration: 1:10,000 dilution"}, "[11]": {"conditions": "peptide region: H4 53-65, binder concentration: 1:2,000 dilution"}, "[12]": {"conditions": "peptide region: H4 53-65, binder concentration: 1:10,000 dilution"}, "[13]": {"conditions": "peptide region: H4 38-50, peptide modifications: H4K44me2 H4R45me2s, binder concentration: 1:2,000 dilution"}, "[14]": {"conditions": "peptide region: H4 38-50, peptide modifications: H4K44me2 H4R45me2s, binder concentration: 1:10,000 dilution"}}, "note": "± gives the standard deviation.", "data": [{"binder": "B1", "values": [{"measurement": "peptide microarray binding signal", "setting": "[1]; peptide region: H4 38-50, peptide modifications: H4K44me3 H4R45me1, binder concentration: 50 nM", "result": "0.002821 ± 2.4e-05"}, {"measurement": "peptide microarray binding signal", "setting": "[1]; peptide region: H4 38-50, peptide modifications: H4K44me3 H4R45me1, binder concentration: 500 nM", "result": "0.00524 ± 8.9e-05"}, {"measurement": "peptide microarray binding signal", "setting": "[2]; peptide region: H4 38-50, peptide modifications: H4K44me3 H4R45me1, binder concentration: 10 nM", "result": "0.0104 ± 0.0012"}, {"measurement": "peptide microarray binding signal", "setting": "[2]; peptide region: H4 38-50, peptide modifications: H4K44me3 H4R45me1, binder concentration: 100 nM", "result": "0.0257 ± 0.006"}, {"measurement": "peptide microarray binding signal", "setting": "[3]; [5]", "result": "0.00143 ± 5.5e-05"}, {"measurement": "peptide microarray binding signal", "setting": "[3]; [6]", "result": "0.001655 ± 1.6e-05"}, {"measurement": "peptide microarray binding signal", "setting": "[4]; [5]", "result": 0.000951}, {"measurement": "peptide microarray binding signal", "setting": "[4]; [6]", "result": "0.000865 ± 9e-06"}]}, {"binder": "B2", "values": [{"measurement": "peptide microarray binding signal", "setting": "[1]; peptide region: H4 38-50, peptide modifications: H4K44me3, binder concentration: 50 nM", "result": "0.00367 ± 6.4e-05"}, {"measurement": "peptide microarray binding signal", "setting": "[1]; peptide region: H4 38-50, peptide modifications: H4K44me3, binder concentration: 500 nM", "result": "0.00671 ± 0.00031"}, {"measurement": "peptide microarray binding signal", "setting": "[2]; peptide region: H4 38-50, peptide modifications: H4K44me3, binder concentration: 10 nM", "result": "0.00859 ± 9.7e-05"}, {"measurement": "peptide microarray binding signal", "setting": "[2]; peptide region: H4 38-50, peptide modifications: H4K44me3, binder concentration: 100 nM", "result": "0.0129 ± 0.00014"}, {"measurement": "peptide microarray binding signal", "setting": "[3]; [7]", "result": "0.00104 ± 4.6e-05"}, {"measurement": "peptide microarray binding signal", "setting": "[3]; [8]", "result": "0.0016 ± 2.7e-05"}, {"measurement": "peptide microarray binding signal", "setting": "[4]; [7]", "result": "0.0011 ± 0.0001"}, {"measurement": "peptide microarray binding signal", "setting": "[4]; [8]", "result": "0.00161 ± 5.6e-05"}]}, {"binder": "B3", "values": [{"measurement": "peptide microarray binding signal", "setting": "[1]; peptide region: H4 38-50, peptide modifications: H4K44me3 H4R45cit, binder concentration: 50 nM", "result": "0.0125 ± 0.00042"}, {"measurement": "peptide microarray binding signal", "setting": "[1]; peptide region: H4 38-50, peptide modifications: H4K44me3 H4R45cit, binder concentration: 500 nM", "result": "0.0116 ± 0.0018"}, {"measurement": "peptide microarray binding signal", "setting": "[2]; peptide region: H4 38-50, peptide modifications: H4K44me3 H4R45cit, binder concentration: 10 nM", "result": "0.00836 ± 0.00091"}, {"measurement": "peptide microarray binding signal", "setting": "[2]; peptide region: H4 38-50, peptide modifications: H4K44me3 H4R45cit, binder concentration: 100 nM", "result": "0.00588 ± 0.0012"}, {"measurement": "peptide microarray binding signal", "setting": "[3]; [9]", "result": "0.00387 ± 0.00082"}, {"measurement": "peptide microarray binding signal", "setting": "[3]; [10]", "result": "0.00502 ± 0.00084"}, {"measurement": "peptide microarray binding signal", "setting": "[4]; [9]", "result": "0.00444 ± 0.00077"}, {"measurement": "peptide microarray binding signal", "setting": "[4]; [10]", "result": "0.00467 ± 0.00024"}]}, {"binder": "B4", "values": [{"measurement": "peptide microarray binding signal", "setting": "[1]; peptide region: H4 53-65, binder concentration: 50 nM", "result": "0.00282 ± 3.2e-05"}, {"measurement": "peptide microarray binding signal", "setting": "[1]; peptide region: H4 53-65, binder concentration: 500 nM", "result": "0.003334 ± 2.5e-05"}, {"measurement": "peptide microarray binding signal", "setting": "[2]; peptide region: H4 53-65, binder concentration: 10 nM", "result": "0.00639 ± 0.00028"}, {"measurement": "peptide microarray binding signal", "setting": "[2]; peptide region: H4 53-65, binder concentration: 100 nM", "result": "0.00461 ± 7.6e-05"}, {"measurement": "peptide microarray binding signal", "setting": "[3]; [11]", "result": "0.00121 ± 3.5e-05"}, {"measurement": "peptide microarray binding signal", "setting": "[3]; [12]", "result": "0.00188 ± 3.5e-05"}, {"measurement": "peptide microarray binding signal", "setting": "[4]; [11]", "result": "0.00068 ± 1e-05"}, {"measurement": "peptide microarray binding signal", "setting": "[4]; [12]", "result": "0.001211 ± 1.2e-05"}]}, {"binder": "B5", "values": [{"measurement": "peptide microarray binding signal", "setting": "[1]; peptide region: H4 38-50, peptide modifications: H4K44me2 H4R45me2s, binder concentration: 50 nM", "result": "0.00586 ± 0.00025"}, {"measurement": "peptide microarray binding signal", "setting": "[1]; peptide region: H4 38-50, peptide modifications: H4K44me2 H4R45me2s, binder concentration: 500 nM", "result": "0.0125 ± 0.00027"}, {"measurement": "peptide microarray binding signal", "setting": "[2]; peptide region: H4 38-50, peptide modifications: H4K44me2 H4R45me2s, binder concentration: 10 nM", "result": "0.0175 ± 0.00042"}, {"measurement": "peptide microarray binding signal", "setting": "[2]; peptide region: H4 38-50, peptide modifications: H4K44me2 H4R45me2s, binder concentration: 100 nM", "result": "0.0397 ± 0.019"}, {"measurement": "peptide microarray binding signal", "setting": "[3]; [13]", "result": "0.00361 ± 0.00025"}, {"measurement": "peptide microarray binding signal", "setting": "[3]; [14]", "result": "0.00611 ± 0.00033"}, {"measurement": "peptide microarray binding signal", "setting": "[4]; [13]", "result": "0.0037 ± 0.00027"}, {"measurement": "peptide microarray binding signal", "setting": "[4]; [14]", "result": "0.00484 ± 0.00089"}]}]}
